The record followed here is PubChem BioAssay.

Unmarked numbers belong to inactive results.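 How the source made its calls: active means aptamer binding inhibition above 30%, about 3 SD of noise from non-fluorescent compounds; inactive means inhibition at or below 30%.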

Sequence of Beta-adrenergic receptor kinase 1 (Homo sapiens) (P25098 whole entry, looked up): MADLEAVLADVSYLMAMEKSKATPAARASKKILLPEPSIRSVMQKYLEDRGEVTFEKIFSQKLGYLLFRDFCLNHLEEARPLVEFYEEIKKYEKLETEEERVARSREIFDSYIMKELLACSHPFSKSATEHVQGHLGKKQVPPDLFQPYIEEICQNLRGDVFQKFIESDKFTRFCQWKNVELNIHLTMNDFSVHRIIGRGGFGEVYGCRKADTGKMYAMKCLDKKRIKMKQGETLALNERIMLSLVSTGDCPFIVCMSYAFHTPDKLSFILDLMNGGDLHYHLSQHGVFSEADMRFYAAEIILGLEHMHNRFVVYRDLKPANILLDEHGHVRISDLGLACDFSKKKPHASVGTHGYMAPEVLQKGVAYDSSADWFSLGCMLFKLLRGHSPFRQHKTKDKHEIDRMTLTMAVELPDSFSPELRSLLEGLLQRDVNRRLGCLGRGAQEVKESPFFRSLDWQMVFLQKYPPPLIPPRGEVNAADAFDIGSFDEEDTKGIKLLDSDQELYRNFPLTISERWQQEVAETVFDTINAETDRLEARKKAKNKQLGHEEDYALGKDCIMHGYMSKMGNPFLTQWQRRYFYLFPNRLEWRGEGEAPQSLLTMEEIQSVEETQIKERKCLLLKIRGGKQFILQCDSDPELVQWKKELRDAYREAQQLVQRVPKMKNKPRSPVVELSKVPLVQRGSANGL

This experiment has as its target Beta-adrenergic receptor kinase 1 (Homo sapiens) (UniProt P25098). The experiment is described as follows: GRK2 binders displacing RNA aptamer, biochemical, validation, human GRK2, bead flow cytometry (AID 488806). The note with it: bead-bound GRK2, FAM-aptamer displacement, at 10 µM, stronger effect = higher value. Background: Flow cytometry measures light scatter and fluorescence of single cells or particles in a stream.
As for `CNc1c2c(nn1C)CCCC2`, the aptamer binding inhibition is 5%.

As for `O=C(CN1C(=O)/C(=C/c2cccc(Br)c2)SC1=S)Nc1cccnc1`, the aptamer binding inhibition was 0%.

Regarding `N/C(Cc1ccc(Cl)cc1Cl)=N\OC(=O)c1ccc(Br)o1`, the aptamer binding inhibition is -2%.

As to `O=C(c1ccco1)N1CCCN(Cc2nc(-c3ccc4c(c3)OCO4)no2)CC1`, the aptamer binding inhibition was 2%.

Take `Cc1ccc2c(c1)C(O)(C1COC(C)(C)CC1=O)C(=O)N2C` (centres undefined): the aptamer binding inhibition is 2%.

For `CC(C)(C)C(=O)N1CCCC1C(=O)O` (centres undefined), the aptamer binding inhibition was 11%.

As to `COc1ccc(C2NC(=O)c3ccccc3O2)c(OC)c1OC` (centres undefined), the aptamer binding inhibition was 5%.

Regarding `CC(C(=O)O)c1cccc(C(=O)c2ccccc2)c1` (centres undefined), the aptamer binding inhibition was 4%.

`C[N+]1(C2CCC3CCCC2C3O)CCCCC1` (centres undefined): the aptamer binding inhibition was 1%.

For the compound `CCc1cc(=O)oc2cc3occ(-c4ccc(OC)c(F)c4)c3cc12`, the aptamer binding inhibition is -1%.

For `COC(=O)[C@H]1[C@H]2C[C@@H]3c4[nH]c5cc(OC)ccc5c4CCN3C[C@H]2C[C@@H](OC(=O)c2ccc(N)cc2)[C@@H]1OC`, the aptamer binding inhibition is 3%.

Turning to `O=C(CN1CCN(Cc2ccccc2)CC1)N1CCCc2c1c(=O)oc1ccc(O)cc21`, the aptamer binding inhibition is -3%.

Turning to `CCOc1ccc2ccccc2c1C(=O)N[C@@H]1C(=O)N2[C@@H]1SC(C)(C)[C@@H]2C(=O)O`, the aptamer binding inhibition was 2%.

In the case of `COc1ccccc1N1CCN(CC(O)COc2cccc3ccccc23)CC1` (centres undefined), the aptamer binding inhibition is 6%.

As for `C[C@]12CC[C@@H]3c4ccc(O)cc4[C@@H](O)C[C@H]3[C@@H]1CC[C@@H]2O`, the aptamer binding inhibition is 26%.

With `O[C@H]1COC2C1OC[C@@H]2O` (some centres undefined), the aptamer binding inhibition was 0%.

For `O=C(NCCO)c1ccc(Cl)c(Cl)c1`, the aptamer binding inhibition is -1%.

As to `O=C(Nc1ccc(C(=O)NC2CCCCC2)cc1)c1cccnc1`, the aptamer binding inhibition was 1%.

On to `CC(=O)Oc1ccc(C(c2ccc(OC(C)=O)cc2)c2ccccn2)cc1`, for which the aptamer binding inhibition was 4%.

Regarding `CC(CCc1ccccc1)NC(=O)/C=C/c1ccccc1` (centres undefined), the aptamer binding inhibition is 5%.

For the compound `Cc1ccc2nc(NC3=NC(CC(=O)O)C(=O)N3)nc(C)c2c1` (centres undefined), the aptamer binding inhibition is 2%.

`O=C(NC(Nc1ccccn1)C(Cl)(Cl)Cl)c1ccccc1` (centres undefined): the aptamer binding inhibition is -1%.

On to `NC(N)=N/N=C/c1cccc(Cl)c1Cl`, for which the aptamer binding inhibition is -3%.

In the case of `COc1ccccc1C(=O)Oc1ccc2c(c1)O/C(=C\c1ccncc1)C2=O`, the aptamer binding inhibition is -1%.
